Screening results as filed in PubChem.
DT40 TDP1 CPT = qHTS for Inhibitors of human tyrosyl-DNA phosphodiesterase 1 (TDP1): qHTS in cells in presence of CPT; chicken DT40 Tdp1-/-;hTDP1 cells + 20 nM CPT, ATP luminescence, 48 h; Potency, µM (titrated, usually from 46.2 µM), usual class: inhibitors; hit rate 12% among 420,000; AID 686979, 2013; also: nearly all actives have a fitted effect of over 55% in size
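Cell growth measured by CellTiter-Glo luminescence after a minimum 48 h, 37 C compound exposure with 20 nM CPT in Tdp1-knockout DT40 cells stably expressing hTDP1, seeded 400/well; qHTS titration format.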
IL-1B inflam inh = qHTS for Inhibitors of Inflammasome Signaling: IL-1-beta AlphaLISA Primary Screen; AID 743279, 2014; activity change, % at 57.5 µM; THP-1 LPS/ATP IL-1B secretion, AlphaLISA, 16 h; active compounds read low; hit rate 4.7% among 360,000; in the data active = activity change below about -50%; inconclusive = mostly about -30% to -49%
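Secreted IL-1B measured by AlphaLISA bead assay after 16 h compound exposure of THP-1 cells; compounds (final up to 57.5 uM) added 1 h before LPS (250 ng/mL) and ATP (1.25 mM) stimulation; lower signal means less secretion.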
HepG2 viability = qHTS for Inhibitors of TGF-b: Cytotox Counterscreen; HepG2 CAGA-GFP viability, ATP luminescence, 18 h; Potency, µM (titrated, usually from 46.1 µM), actives largely listed as cytotoxic; hit rate 0.76% among 410,000
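HepG2 CAGA-GFP cells (1000/well, DMEM with 1% FBS) received compound, then TGF-beta at 500 pg/mL final, and were incubated 18 hours at 37 degrees C. Viability was read by CellTiter-Glo luminescence. Media-only wells were set as complete cell-killing and DMSO as no toxicity.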
TDP1 block = qHTS Assay for Inhibitors of Tyrosyl-DNA Phosphodiesterase (TDP1); Tyrosyl-DNA phosphodiesterase 1 (Homo sapiens), Q9NUW8; recombinant TDP1, AlphaScreen DNA substrate cleavage; Potency, µM (titrated, usually from 130 µM), usual class: inhibitors; hit rate 0.28% among 350,000; AID 485290, 2010; also: nearly all actives have a fitted effect of over 40% in size
Target sequence (Q9NUW8 whole entry, looked up): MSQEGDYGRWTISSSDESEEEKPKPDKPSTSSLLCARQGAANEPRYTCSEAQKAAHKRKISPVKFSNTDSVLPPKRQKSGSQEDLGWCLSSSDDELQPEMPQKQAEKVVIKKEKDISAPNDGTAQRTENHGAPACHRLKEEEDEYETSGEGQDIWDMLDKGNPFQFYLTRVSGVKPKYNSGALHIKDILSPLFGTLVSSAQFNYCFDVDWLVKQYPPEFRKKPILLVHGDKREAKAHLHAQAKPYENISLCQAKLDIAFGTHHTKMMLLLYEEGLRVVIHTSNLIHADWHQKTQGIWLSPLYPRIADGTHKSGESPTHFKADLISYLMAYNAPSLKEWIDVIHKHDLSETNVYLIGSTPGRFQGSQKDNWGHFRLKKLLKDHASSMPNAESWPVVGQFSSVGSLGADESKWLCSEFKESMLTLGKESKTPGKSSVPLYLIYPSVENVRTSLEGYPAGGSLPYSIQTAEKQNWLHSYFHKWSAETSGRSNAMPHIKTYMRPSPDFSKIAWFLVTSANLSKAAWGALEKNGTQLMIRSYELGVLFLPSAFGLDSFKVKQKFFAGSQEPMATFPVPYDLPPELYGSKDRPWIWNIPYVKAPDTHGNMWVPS
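E. coli-derived human Tdp1, 1 nM final. Cpd preinc 15 min RT; substrate 15 nM final, 5 min RT; AS bead mix 10 ug/ml final, 10 min RT. Signal loss = tyrosine-FITC cleavage. No-enzyme wells = max signal.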
TDP1 cell noCPT = qHTS for Inhibitors of human tyrosyl-DNA phosphodiesterase 1 (TDP1): qHTS in cells in absence of CPT; DT40 Tdp1-/- hTDP1 cells, no CPT, ATP luminescence, 48 h; Potency, µM (titrated, usually from 46.2 µM), usual class: inhibitors; hit rate 15% among 420,000; AID 686978, 2013; also: nearly all actives have a fitted effect of over 55% in size
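A cellular qHTS used chicken DT40 cells lacking endogenous Tdp1 but carrying stably transfected human TDP1. Compounds were applied without camptothecin, and cell growth kinetics were judged by ATP-dependent luminescence after ≥48 hr.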
TGFb inhibitor = qHTS for Inhibitors of TGF-b. HepG2 CAGA-GFP TGF-b/SMAD3 reporter, GFP fluorescence, 18 h; TGF-beta stimulated, 500 pg/mL final. Potency, µM (top dose mostly 46.1 µM), actives largely listed as inhibitors. hit rate 1.2% among 410,000. AID 588855, 2011; also: nearly all actives have a fitted effect of over 65% in size
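Smad-responsive CAGA-GFP expression was quantified in HEPG2 cells exposed to compounds and 500 pg/mL final TGF-beta for 18 h at 37 degrees C; unstimulated wells defined full inhibition.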
Hits are given with their value; 0 = inactive; ? = inconclusive; - = no result shown; [ ] = dose if it differs, or a comment. Only some compounds are listed: those with a hit (about 18% of all), similar ones and a draw of the others. Unless noted, calls follow the shape of the dose curve; as a rule, active = well fitted curve in the direction sought with a large enough effect; inconclusive = small, poorly fitted or top-dose-only effect, or another doubt; inactive = no such curve, though single readings can be large; an effect the other way counts as inactive or inconclusive.

SMILES | DT40 TDP1 CPT | IL-1B inflam inh | HepG2 viability | TDP1 block | TDP1 cell noCPT | TGFb inhibitor
O=C(NC1CCCCC1)C(c1ccc(F)cc1)N(Cc1ccco1)C(=O)c1csnn1 (centres undefined) | 0 | 0 | 0 | 0[0.0935 µM] | ? | 0
Cc1ccc(NS(=O)(=O)c2ccc(C(=O)Nc3nncs3)cc2)cc1 | 0 | 0 | 0 | 0 | ? | ?
O=C(/C=C/c1ccccc1)NC(=S)Nc1ccc(N2CCOCC2)cc1 | ? | 0 | 0 | 0 | 0 | 0
CC(=O)c1ccc(NC(=S)Nc2ccc3cn[nH]c3c2)cc1 | ? | -73 | 0 | 0 | ? | 0
Cc1[nH]n(-c2ccc(Cl)cc2)c(=O)c1C(=O)c1ccccc1 | ? | 0 | 0 | 0 | ? | ?
Cn1c(C(=O)NCc2ccccc2F)cc2oc3ccccc3c21 | ? | - | 0 | 0 | ? | -
CC(C)CC(N)c1csc(NC(=O)NCCc2ccccc2)n1 (centres undefined) | ? | - | 0 | - | ? | 0
O=C(c1ccccc1)c1cnc(Nc2ccccc2Cl)s1 | 0 | -58 | 0 | 0 | 0 | 0
O=S(=O)(O)c1cccc2cccnc12 | - | - | 0 | 0 | - | 0
Cc1cccc(NS(=O)(=O)c2ccc(NC(=O)CN(c3cc([N+](=O)[O-])ccc3C)S(C)(=O)=O)cc2)c1 | 16.4µM | ? | 0 | 0 | ? | 15.8µM
CCC(C(=O)NCc1cccc(Br)c1)n1nc(C)c2c(C)n(-c3ccccc3)nc2c1=O (centres undefined) | 23µM | - | 0 | 0 | ? | 0
CC(=O)Nc1ccc(S(=O)(=O)N2CCN(CCc3ccccc3)CC2)cc1 | 0 | 0 | 0 | 0 | 0 | ?
CN(C)C(CNC(=O)c1cccc(S(=O)(=O)N2CCN(c3ccccc3)CC2)c1)c1ccccc1 (centres undefined) | ? | 0 | 0 | - | ? | 0
CC(C)C(OC(=O)c1cccs1)C(=O)NCc1ccco1 (centres undefined) | ? | 0 | 0 | 0 | ? | 0
CCN(CC(=O)Nc1ccc(OC)cc1)C(=O)CSCC(=O)Nc1ccc(C)cc1 | 0 | 0 | 0 | 0 | 0 | 0
CC(=O)Nc1ccc(C=NNc2nnc(NN=Cc3ccc(NC(C)=O)cc3)c3ccccc23)cc1 | 2.91µM | 0 | 0 | - | 4.11µM | 0
COc1ccc(C(=O)C2CCCN(Cc3cn(C)nc3-c3ccccc3)C2)cc1F (centres undefined) | ? | 0 | 0 | 0 | 25.9µM | ?
CSc1ccc(NC(=O)C2(C)CCN2C(=O)Cc2ccc(C(C)(C)C)cc2)cc1 (centres undefined) | 23.1µM | 0 | 0 | - | ? | ?
